Experimental data: article PMC5700166

Tests used:
Experiment in all cases: protein-binding microarray (PBM); PBM: ~300 nM protein, 6 mM HEPES pH 7.8, 80 mM KCl, 0.5 mM EDTA, 0.5 mM EGTA, 6% glycerol, 35 ng/ul poly-dIdC, 1% milk, 1 h, room temperature; Ap Aiptasia and Nv Nematostella (sea anemones) / Co Capsaspora / Aq Amphimedon (sponge) / Dm Drosophila / Hu human; RHD is the Rel homology domain; high values mean tight binding
Settings in all cases: dsDNA, one strand shown
GST-Ap-NF-kB RHD = target: T1, GST-Ap-NF-kB RHD (Exaiptasia pallida (Aiptasia), UniProt A0A913YAJ5 2-422)
T1 sequence: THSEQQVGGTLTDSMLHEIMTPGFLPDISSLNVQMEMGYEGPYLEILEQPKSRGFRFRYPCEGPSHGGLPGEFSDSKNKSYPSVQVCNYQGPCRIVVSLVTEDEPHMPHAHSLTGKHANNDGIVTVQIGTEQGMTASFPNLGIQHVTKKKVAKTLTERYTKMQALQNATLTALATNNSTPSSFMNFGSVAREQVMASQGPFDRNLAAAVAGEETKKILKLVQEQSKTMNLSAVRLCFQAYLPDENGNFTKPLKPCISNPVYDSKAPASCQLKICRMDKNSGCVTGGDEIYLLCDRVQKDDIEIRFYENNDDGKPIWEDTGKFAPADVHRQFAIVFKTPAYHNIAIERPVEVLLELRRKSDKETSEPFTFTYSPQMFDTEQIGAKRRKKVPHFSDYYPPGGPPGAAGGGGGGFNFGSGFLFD

[1] = target: T2, GST-Nv-NF-kB (Cys allele) (Nematostella vectensis, UniProt E5G601 2-411)
T2 sequence: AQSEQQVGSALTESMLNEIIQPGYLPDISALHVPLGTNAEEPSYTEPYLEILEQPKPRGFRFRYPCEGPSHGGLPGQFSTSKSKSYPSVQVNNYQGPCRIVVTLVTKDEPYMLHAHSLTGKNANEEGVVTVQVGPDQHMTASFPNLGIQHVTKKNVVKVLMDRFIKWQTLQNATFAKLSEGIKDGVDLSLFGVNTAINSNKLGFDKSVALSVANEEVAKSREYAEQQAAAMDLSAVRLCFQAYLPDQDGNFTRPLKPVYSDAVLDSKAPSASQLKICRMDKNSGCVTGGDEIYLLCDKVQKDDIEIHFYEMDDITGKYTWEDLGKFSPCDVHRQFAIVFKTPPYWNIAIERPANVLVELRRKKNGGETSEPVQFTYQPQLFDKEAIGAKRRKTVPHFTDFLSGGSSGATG

GST-Co-NF-kB = target: T3, GST-Co-NF-kB (Capsaspora owczarzaki, UniProt F1ARL5 200-546)
T3 sequence: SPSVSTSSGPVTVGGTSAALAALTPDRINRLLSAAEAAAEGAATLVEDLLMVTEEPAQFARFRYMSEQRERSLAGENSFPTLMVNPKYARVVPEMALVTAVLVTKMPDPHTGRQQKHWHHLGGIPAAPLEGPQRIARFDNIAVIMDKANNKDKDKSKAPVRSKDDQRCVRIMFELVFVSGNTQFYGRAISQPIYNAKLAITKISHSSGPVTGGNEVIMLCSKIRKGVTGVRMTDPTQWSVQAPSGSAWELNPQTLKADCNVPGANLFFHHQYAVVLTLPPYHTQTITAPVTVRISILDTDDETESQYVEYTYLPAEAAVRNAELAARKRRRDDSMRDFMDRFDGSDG

GST-Dm-Relish = target: T4, GST-Dm-Relish (Drosophila melanogaster, UniProt Q94527 99-473)
T4 sequence: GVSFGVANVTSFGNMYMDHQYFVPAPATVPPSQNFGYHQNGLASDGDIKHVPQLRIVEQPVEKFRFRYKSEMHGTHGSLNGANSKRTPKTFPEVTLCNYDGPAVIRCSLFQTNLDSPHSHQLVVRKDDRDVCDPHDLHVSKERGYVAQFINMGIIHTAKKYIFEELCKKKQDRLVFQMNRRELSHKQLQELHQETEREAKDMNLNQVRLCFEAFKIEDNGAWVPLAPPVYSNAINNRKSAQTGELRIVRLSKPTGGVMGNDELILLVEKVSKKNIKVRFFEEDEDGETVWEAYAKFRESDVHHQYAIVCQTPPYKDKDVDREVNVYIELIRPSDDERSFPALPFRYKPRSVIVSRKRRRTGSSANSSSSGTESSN

GST-Aq-NF-kB = target: T5, GST-Aq-NF-kB (Amphimedon queenslandica, UniProt A9Y5G7 2-389)
T5 sequence: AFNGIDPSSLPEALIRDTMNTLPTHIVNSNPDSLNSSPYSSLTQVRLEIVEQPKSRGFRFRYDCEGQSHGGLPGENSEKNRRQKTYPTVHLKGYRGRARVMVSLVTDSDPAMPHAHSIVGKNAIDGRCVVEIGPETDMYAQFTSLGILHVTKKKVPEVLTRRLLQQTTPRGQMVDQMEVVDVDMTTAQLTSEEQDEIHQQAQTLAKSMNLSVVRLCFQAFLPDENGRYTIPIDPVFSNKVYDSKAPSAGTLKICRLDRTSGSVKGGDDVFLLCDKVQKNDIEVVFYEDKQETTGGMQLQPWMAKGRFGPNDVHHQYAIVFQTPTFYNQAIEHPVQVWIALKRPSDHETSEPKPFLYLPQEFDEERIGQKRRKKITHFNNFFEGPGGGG

| Sequence | binding signal (GST-Ap-NF-kB RHD) [z-score] | binding signal [1] [z-score] | binding signal (GST-Co-NF-kB) [z-score] | binding signal (GST-Dm-Relish) [z-score] | binding signal (GST-Aq-NF-kB) [z-score] |
| --- | --- | --- | --- | --- | --- |
| CCGATTAACATCAGGGAAATAAATGATGTTAATCGGGTCTTGATTCGCTTGACGCTGCTG | 2.39 | 4.44 | 4.38 | 2.1 | 4.44 |
| CCGATTAACATCAAATTGCCCCCTGATGTTAATCGGGTCTTGATTCGCTTGACGCTGCTG | 4.13 | 3.94 | 4.71 | 3.33 | 4.88 |
| CCGATTAACATCAGGGAACTCCATGATGTTAATCGGGTCTTGATTCGCTTGACGCTGCTG | 2.66 | 2.2 | 1.5 | 6.21 | 3.71 |
| CCGATTAACATCAGGGGTTACCCTGATGTTAATCGGGTCTTGATTCGCTTGACGCTGCTG | 6.28 | 5.58 | 4.23 | 8.84 | 7.71 |
| CCGATTAACATCAAGAATTCCCGTGATGTTAATCGGGTCTTGATTCGCTTGACGCTGCTG | 4.85 | 6.36 | 4.23 | 4.9 | 5.46 |
| CCGATTAACATCAGGGGAGCACCTGATGTTAATCGGGTCTTGATTCGCTTGACGCTGCTG | 4.77 | 3.52 | 3.23 | 4.91 | 4.81 |
| CCGATTAACATCAGGGAAAACCATGATGTTAATCGGGTCTTGATTCGCTTGACGCTGCTG | 3.89 | 5.15 | 4.31 | 5.57 | 5.29 |
| CCGATTAACATCAGGGGGATGGATGATGTTAATCGGGTCTTGATTCGCTTGACGCTGCTG | 3.8 | 3.13 | 3.52 | 2.24 | 3.5 |
| CCGATTAACATCAGAAATCCCACTGATGTTAATCGGGTCTTGATTCGCTTGACGCTGCTG | 2.54 | 2.54 | 1.65 | 5.45 | 2.41 |
| CCGATTAACATCAACTCCCCCCCTGATGTTAATCGGGTCTTGATTCGCTTGACGCTGCTG | 6.64 | 4.56 | 7.71 | 5.06 | 5.08 |
| CCGATTAACATCACGGACTCCCCTGATGTTAATCGGGTCTTGATTCGCTTGACGCTGCTG | 5.18 | 3.32 | 3.37 | 6.19 | 4.33 |
| CCGATTAACATCAGGGAAAGAAATGATGTTAATCGGGTCTTGATTCGCTTGACGCTGCTG | 1.61 | 3.74 | 4.91 | 1.72 | 3.72 |
| CCGATTAACATCAAAACAACCCCTGATGTTAATCGGGTCTTGATTCGCTTGACGCTGCTG | 3.57 | 3.44 | 2.54 | 2.68 | 4.83 |
| CCGATTAACATCAGGGACAACCCTGATGTTAATCGGGTCTTGATTCGCTTGACGCTGCTG | 3.42 | 4.16 | 1.06 | 3.09 | 5.59 |
| CCGATTAACATCAGCCCCCCCCATGATGTTAATCGGGTCTTGATTCGCTTGACGCTGCTG | 4.34 | 2.9 | 5.27 | 4.42 | 4.51 |
| CCGATTAACATCACCGCCCCCCCTGATGTTAATCGGGTCTTGATTCGCTTGACGCTGCTG | 3.91 | 4.65 | 3.8 | 4.88 | 4.3 |
| CCGATTAACATCAGATTTCCCACTGATGTTAATCGGGTCTTGATTCGCTTGACGCTGCTG | 1.83 | 3.74 | 3.15 | 2.02 | 2.32 |
| CCGATTAACATCACGGGAGTTCCTGATGTTAATCGGGTCTTGATTCGCTTGACGCTGCTG | 3.99 | 3.71 | 1.77 | 4.98 | 5.04 |
| CCGATTAACATCAAAAATCACCCTGATGTTAATCGGGTCTTGATTCGCTTGACGCTGCTG | 2.67 | 2.98 | 2.5 | 7.81 | 3.84 |
| CCGATTAACATCAAGGGATCCCCTGATGTTAATCGGGTCTTGATTCGCTTGACGCTGCTG | 8.25 | 5.8 | 4.18 | 9.18 | 6.19 |
| CCGATTAACATCAGGGGGGGTTATGATGTTAATCGGGTCTTGATTCGCTTGACGCTGCTG | 6.15 | 3.92 | 4.45 | 6.55 | 5.06 |
| CCGATTAACATCAATAAATACCCTGATGTTAATCGGGTCTTGATTCGCTTGACGCTGCTG | 3.73 | 5.36 | 2.51 | 4.58 | 4.69 |
| CCGATTAACATCAAATTTCCCGCTGATGTTAATCGGGTCTTGATTCGCTTGACGCTGCTG | 3.85 | 5.17 | 4.99 | 2.88 | 5.22 |
| CCGATTAACATCAGGCTATCCCCTGATGTTAATCGGGTCTTGATTCGCTTGACGCTGCTG | 4.44 | 3.67 | 2.18 | 3.3 | 4.81 |
| CCGATTAACATCAATGTCCCCCCTGATGTTAATCGGGTCTTGATTCGCTTGACGCTGCTG | 5.26 | 4.79 | 8.35 | 3.82 | 4.85 |
| CCGATTAACATCAAGTATTTCCCTGATGTTAATCGGGTCTTGATTCGCTTGACGCTGCTG | 3.79 | 5.18 | 4.22 | 5.66 | 5.42 |
| CCGATTAACATCAACAGGGAAAATGATGTTAATCGGGTCTTGATTCGCTTGACGCTGCTG | 3.23 | 4.25 | 2.91 | 1.32 | 3.33 |
| CCGATTAACATCAGGAAGTTCCCTGATGTTAATCGGGTCTTGATTCGCTTGACGCTGCTG | 4.78 | 5.36 | 2.57 | 4.82 | 7.74 |
